The text below walks through data of PubChem BioAssay (NCATS).

SMILES strings stand for the structures. Unmarked numbers belong to inactive results. Inconclusive results are not listed. Calls of active or inactive are those of the source. Calls follow the shape of the dose curve; as a rule, active = well fitted curve in the direction sought with a large enough effect; inconclusive = small, poorly fitted or top-dose-only effect, or another doubt; inactive = no such curve, though single readings can be large; an effect the other way counts as inactive or inconclusive.

The test system of assay [1] is Zika virus NS2B-NS3 protease (linked construct). Kind of assay: Primary screen NINDS Rhodamine qHTS for Zika virus inhibitors (AID 1347160). Also: nearly all actives have a fitted effect of over 55% in size. A digest of the protocol:
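Kinetic fluorescence (Ex 480 nm, Em 540 nm) over 15 min with 1.5 microM Rhodamine110 peptide and 25 nM linked protease.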

The target in assay [2] is Calcium and integrin-binding protein 1 (Homo sapiens) (UniProt Q99828). As to the kind of experiment: Primary qHTS for Identification of Calcium Integrin Binding Protein 1 (CIB1) Competitor (AID 1508620). Also: top concentration of the series differs between compounds; % is scaled to controls: 0 for no effect and ±100 for the full control effect. A digest of the protocol: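 Fluorescence polarization competition: GST-tagged CIB1 (1 uM final) preincubated with compound 15 min at room temperature, then FITC-labelled alphaIIb peptide (100 nM final) added. After 15 min at room temperature, polarization read at Ex 480/Em 540.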
In general terms: In qHTS, concentration-response curves come from the screen itself.

In assay [3] the target is Glutathione peroxidase 1 (Homo sapiens) (UniProt P07203). Kind of assay: Primary qHTS Assay for Inhibitors of Recombinant Selenoprotein Glutathione Peroxidase 1 (GPX1) (AID 1845191). Also: nearly all actives have a fitted effect of over 65% in size. A digest of the protocol: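 GR-coupled assay: compounds preincubated 30 min at room temperature with GPX1, then reaction started with CHP; final 10 nM GPX1, 1 mM GSH, 0.5 mM CHP, 0.5 mM NADPH, 100 nM GR, 0.01% BSA, pH 7.5 Tris buffer. NADPH fluorescence (340/450 nm) read at 0 and 15 min.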

The target in assay [4] is Phospholipid hydroperoxide glutathione peroxidase GPX4 (Homo sapiens) (UniProt P36969). Kind of assay: Primary qHTS Assay for Inhibitors of Recombinant Selenoprotein Glutathione Peroxidase 4 (GPX4) (AID 1845192). Also: % is scaled to controls: 0 for no effect and ±100 for the full control effect; nearly all actives have a fitted effect of over 65% in size. In short, it runs like this:
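GR-coupled assay: recombinant GPX4 preincubated 30 min with compound at room temperature; final 200 nM GPX4, 1 mM GSH, 0.5 mM cumene hydroperoxide, 0.5 mM NADPH, 100 nM GR, 0.01% BSA, pH 7.5 Tris. NADPH fluorescence (340/450 nm) read at 0 and 15 min.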

Assay [5] concerns the target Luciferin 4-monooxygenase (Photinus pyralis) (UniProt P08659). As to the kind of experiment: Primary firefly luciferase (FLuc) qHTS assay for identification of artifact compounds. (AID 1845220). Also: nearly all actives have a fitted effect of over 60% in size. The following applies: outcome: dose series up to 54.1 µM unless noted. In short, it runs like this:
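Titrated compounds were incubated 15 min at RT, protected from light, with luciferin and ATP at 10 uM; reaction started with 10 nM FLuc, luminescence imaged at 5 min, and concentration-response fitted by Hill equation.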

Assay [6] is described as follows: Primary fluorescence-based thiol-reactive (MSTI) qHTS assay for identification of artifact compounds. (AID 1845221).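 Also: thiol-reactive compounds lower the probe fluorescence signal; nearly all actives have a fitted effect of over 65% in size.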 In short, it runs like this:
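Thiol-reactive compounds detected by quenching of 4 uM MSTI fluorescence (525/598 nm) after 1 h room-temperature dark incubation in PBS pH 7.4, 2% DMSO. qHTS titration; percent inhibition Hill-fitted against Acetyl-MSTI/MSTI controls.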

Assay [7] relates to Nanoluciferase (engineered Oplophorus gracilirostris luciferase). As to the kind of experiment: Primary Nanoluciferase (NLuc) qHTS assay for identification of artifact compounds. (AID 1845222).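 Also: NLuc secreted into diluted conditioned medium of S16 cells; 0% = DMSO and -100% = no enzyme.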 In short, it runs like this:
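qHTS format, against NLuc in S16 cell-conditioned medium. Nano-Glo substrate 1:100 was added after 15 min at room temperature. Luminescence was taken after a further 5 min.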

A short description of assay [8]: Primary redox qHTS assay for identification of artifact compounds. (AID 1845223).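 Also: 0% = DMSO and 100% = reference compound.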 In short, it runs like this:
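Amplex Red (25 uM) and HRP (250 mU/mL) in HBSS, with compounds for 15 min, then 250 uM DTT for 30 min, room temperature, dark. Fluorescence 525/598 nm read; normalized to DMSO and 10 uM DA3003; Hill fit.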

The subject of assay [9] is HaCat. As to the kind of experiment: Cytotoxic Profiling of Annotated Libraries Using Quantitative High-Throughput Screening (AID 1296008). Also: % is scaled to controls: 0 for no effect and ±100 for the full control effect; nearly all actives have a fitted effect of over 60% in size. The conditions noted are these: Five cell lines viability, CellTiter-Glo ATP luminescence, 48-72 h; max response: active compounds read low. In short, it runs like this: (§1)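 Cells exposed to compounds for 48 or 72 hr at 37 degrees Celsius. Viability read as ATP-coupled luminescence with CellTiter-Glo after 10 min at room temperature.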
(Cellular ATP, detected with luciferase, serves as a proxy for viable cell number.)

In assay [10] the test system is NIH3T3. Described as above. The conditions noted are these: Five cell lines viability, CellTiter-Glo ATP luminescence, 48-72 h; max response: active compounds read low. A digest of the protocol:
as §1

Assay [11] relates to C33A. Kind of assay: Primary qHTS to identify gynecologic anti-cancer compounds using libraries of approved drugs and bioactive compounds (AID 1345084). Also: nearly all actives have a fitted effect of over 55% in size. Also: potency is read from the fitted curve at half-maximal effect. The following applies: Gynecologic cancer cell panel viability, ATPlite luminescence, 48 h; series mostly up to 57.5 µM. In short, it runs like this:
(§2)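 Five-point cytotoxicity, 48 h drug exposure at 37 C, 5% CO2, on cells seeded 16 h beforehand. ATP content read by ATPlite luminescence.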

Assay [12] deals with CAOV3. Described as above. The following applies: Gynecologic cancer cell panel viability, ATPlite luminescence, 48 h; series mostly up to 57.5 µM. In short, it runs like this:
as §2

Assay [13] concerns CASKI. The description is as above. The conditions noted are these: Gynecologic cancer cell panel viability, ATPlite luminescence, 48 h; series mostly up to 57.5 µM. In short, it runs like this:
as §2

The subject of assay [14] is Es-2. The assay is described as above. The following applies: Gynecologic cancer cell panel viability, ATPlite luminescence, 48 h; series mostly up to 57.5 µM. In short, it runs like this: as §2
Assay [15] has as its system Hek293T. Described as above. The conditions noted are these: Gynecologic cancer cell panel viability, ATPlite luminescence, 48 h, control line for the selectivity index; series mostly up to 57.5 µM. In short, it runs like this: as §2
Assay [16] has as its system JEG-3. Described as above. The conditions noted are these: Gynecologic cancer cell panel viability, ATPlite luminescence, 48 h; series mostly up to 57.5 µM. In short, it runs like this:
as §2

Assay [17] has as its system OV90. The assay is described as above. The following applies: Gynecologic cancer cell panel viability, ATPlite luminescence, 48 h; series mostly up to 57.5 µM. A digest of the protocol:
as §2

In assay [18] the test system is PA-1. The description is as above. The following applies: Gynecologic cancer cell panel viability, ATPlite luminescence, 48 h; series mostly up to 57.5 µM. A digest of the protocol: as §2
Assay [19] relates to Tov-21-G. Described as above. The following applies: Gynecologic cancer cell panel viability, ATPlite luminescence, 48 h; series mostly up to 57.5 µM. In short, it runs like this:
as §2

Assay [20] relates to Tov112D. The assay is described as above. The conditions noted are these: Gynecologic cancer cell panel viability, ATPlite luminescence, 48 h; series mostly up to 57.5 µM. A digest of the protocol: as §2

Sequence of Glutathione peroxidase 1 (Homo sapiens) (P07203 whole entry, looked up): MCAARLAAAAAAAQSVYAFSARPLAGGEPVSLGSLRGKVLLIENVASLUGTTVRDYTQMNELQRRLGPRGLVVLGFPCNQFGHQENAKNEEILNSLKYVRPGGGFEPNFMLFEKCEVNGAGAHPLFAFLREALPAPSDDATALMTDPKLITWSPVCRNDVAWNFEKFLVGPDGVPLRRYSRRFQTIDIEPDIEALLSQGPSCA
Sequence of Phospholipid hydroperoxide glutathione peroxidase GPX4 (Homo sapiens) (P36969 whole entry, looked up): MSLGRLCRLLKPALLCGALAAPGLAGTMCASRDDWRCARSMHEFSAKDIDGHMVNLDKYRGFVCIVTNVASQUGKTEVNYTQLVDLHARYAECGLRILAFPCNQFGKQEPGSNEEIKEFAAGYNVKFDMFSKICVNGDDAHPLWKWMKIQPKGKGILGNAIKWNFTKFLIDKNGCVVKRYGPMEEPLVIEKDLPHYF
Sequence of Calcium and integrin-binding protein 1 (Homo sapiens) (Q99828 whole entry, looked up): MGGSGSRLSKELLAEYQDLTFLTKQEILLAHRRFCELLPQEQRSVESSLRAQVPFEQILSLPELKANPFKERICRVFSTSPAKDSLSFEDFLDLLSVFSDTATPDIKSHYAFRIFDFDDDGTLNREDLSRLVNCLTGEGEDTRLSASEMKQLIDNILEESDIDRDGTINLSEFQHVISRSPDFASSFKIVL

Turning to `NC(=O)[C@@H](CC1CC1)[C@@H](CCC(F)(F)F)C(=O)N[C@H]1N=C(c2ccccc2)c2cccc(F)c2NC1=O`, the Potency entry in assay [1], in assay [2], in assay [3], in assay [4], in assay [6] and in assay [7] was “inactive” each time. Further, the Potency result in assay [8], in assay [11], in assay [12], in assay [13], in assay [14] and in assay [15] was “inactive” throughout. The Potency entry in assay [16], in [17], in [18], in assay [19] and in assay [20] was “inactive” throughout. The compound was classed as inactive in [5]. The max response in [9] is -25%; in [10], -16.9%.
In the case of `Cc1ccccc1C1=CCN(C)CC1`, the Potency result in [1], in assay [2], in assay [3], in [4], in assay [6] and in [7] was “inactive” throughout. Also, the Potency result in assay [12], in assay [13], in assay [14], in assay [15], in assay [16] and in assay [17] was “inactive” each time. Also, the Potency result in [18], in [19] and in [20] was “inactive” in each case. Besides, the outcome in [5] was inactive. The max response in assay [9] is -6.61%.
As for `CO[C@H]1C[C@H](O[C@H]2CC[C@]3(CO)[C@H]4CC[C@]5(C)[C@@H](C6=CC(=O)OC6)CC[C@]5(O)[C@@H]4CC[C@]3(O)C2)O[C@H](C)[C@H]1O`, the Potency result in assay [1], in assay [2], in assay [3], in assay [6], in assay [7] and in assay [8] was “inactive” each time. Further, the compound was classed as inactive in [5]. Besides, in [10], the max response is 1.22%. For the same compound, the Potency in assay [11] is 0.0891 µM (active); in assay [12] it was 0.355 µM (active); in assay [13] it was 0.891 µM (active); in [14], 0.199 µM (active); in assay [15], 0.224 µM (active); in assay [17] it was 1 µM (active). Besides, the figures for the Potency in assay [18], in [19] and in assay [20] were 0.112 µM (active), 0.141 µM (active) and 0.0316 µM (active), respectively.
As for `O=C(NCCN1CCC2(CC1)C(=O)NCN2c1cccc(F)c1)c1ccc(F)c(F)c1`, the Potency entry in assay [1], in assay [2], in assay [3], in assay [4], in assay [6] and in assay [7] was “inactive” throughout. Moreover, the Potency entry in [8], in assay [11], in assay [12], in [13], in assay [14] and in assay [15] was “inactive” throughout. Further, the Potency entry in assay [16], in assay [17], in assay [18], in assay [19] and in [20] was “inactive” each time. The result in assay [5] was inactive. The max response in assay [10] is -17.5%.
In the case of `CCC1CC2CN3CCc4c([nH]c5ccccc45)C(C(=O)OC)(C2)C13` (stereo not given), the Potency result in [1], in assay [2], in [3], in assay [4], in assay [8] and in [11] was “inactive” throughout. The Potency entry in [12], in assay [13], in [14], in assay [15], in assay [16] and in [17] was “inactive” throughout. Besides, the Potency result in assay [18], in assay [19] and in assay [20] was “inactive” in each case. Also, the call in [5] was inactive. The max response in assay [10] is -4.92%.
